Laboratory results from PubChem BioAssay (NCI).
The panel holds about 83,000 compounds, 20% with a hit somewhere; the sample as a whole holds those more often.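 Results are percent growth after 48 hours of single-concentration exposure. 100 means growth as in untreated cells, lower positive values show inhibition; negative values down to -100 show cell death.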 A number with no mark means an inactive call. Activity calls are given as the source filed them. Rule for the calls: active = growth percent below 10; inactive = the rest.

Key:
Experiment in all cases: NCI-60 one-dose screen, 48 h (100 = growth as untreated, 0 = no growth, -100 = all killed)
Conditions in all cases: 10 µM unless noted
[1] = system: HCT-15 colon
[2] = system: HT29 colon
[3] = system: SNB-75 CNS
[4] = system: SNB-19 CNS
[5] = system: U251 CNS
[6] = system: PC-3 prostate
[7] = system: SK-MEL-5 melanoma
[8] = system: UACC-62 melanoma
[9] = system: LOX IMVI melanoma
[10] = system: SK-MEL-28 melanoma
[11] = system: SK-MEL-2 melanoma
[12] = system: EKVX NSCLC
[13] = system: SN12C renal
[14] = system: UO-31 renal
[15] = system: TK-10 renal
[16] = system: ACHN renal
[17] = system: CAKI-1 renal
[18] = system: A498 renal
[19] = system: CCRF-CEM leukemia
[20] = system: MOLT-4 leukemia

SMILES | growth [1] | growth [2] | growth [3] | growth [4] | growth [5] | growth [6] | growth [7] | growth [8] | growth [9] | growth [10] | growth [11] | growth [12] | growth [13] | growth [14] | growth [15] | growth [16] | growth [17] | growth [18] | growth [19] | growth [20]
CCCCCCCCCCCCCCCCCC(=O)[O][Sn]([CH2]CCC)([CH2]CCC)[CH2]CCC | -82.6% (active) | -52.2% (active) | -96.8% (active) | -70.9% (active) | -89.3% (active) | -69.3% (active) | -99.9% (active) | -60.6% (active) | -92.7% (active) | -94.8% (active) | -60.7% (active) | -40.1% (active) | -47.2% (active) | -92.4% (active) | -93.6% (active) | -96.8% (active) | -86.5% (active) | -98% (active) | 1.06% (active) | 4.55% (active)
CCCCCCCCCCCC1=NC(C)(C)CN1CC(C)O (stereo not given) | 6.24% (active) | -48.3% (active) | 61.8% | 96.8% | 33.9% | 51.4% | 34% | -49.4% (active) | 6.88% (active) | 59.8% | 63.4% | 68.8% | 69.8% | 47.6% | 91.7% | 80.2% | 69.8% | 99.8% | 25.5% | 25.4%
Nc1ccc(C2=NNC(=O)Cc3cc4c(cc32)OCCO4)cc1Cl | 28.9% | 9.09% (active) | -1.14% (active) | 57.5% | 39.1% | 53% | 29.8% | 38% | 39% | 56.4% | 36.8% | 63.9% | 61.1% | 61.2% | 72.3% | 53.3% | 48.4% | 56.3% | 42.5% | 34.8%
CC1=C(O)C(=O)CC1 | 108% | 101% | 97.9% | 101% | 100% | 80.9% | 99.5% | 110% | 99.7% | 100% | 118% | 96.2% | 97% | 94% | 111% | 111% | 90.9% | 83.7% | 115% | 108%
COc1ccc([C@H]2c3[nH]c4ccccc4c3C[C@H]3C(=O)N(CCCCCCC(=O)NO)CC(=O)N23)cc1 | 81% | 35% | -0.662% (active) | 48.5% | 30.4% | 11.9% | 12.4% | 9.81% (active) | 13.1% | 4.8% (active) | 31.4% | 66.8% | 46.5% | 43.8% | 43.5% | 22.1% | 43.9% | -4.1% (active) | 13.3% | 12.1%
COc1ccc(CC2c3cc(OC)c(OC)cc3CC[N+]2(C)CCC(=O)OCCCCCOC(=O)CC[N+]2(C)CCc3cc(OC)c(OC)cc3C2Cc2ccc(OC)c(OC)c2)cc1OC (stereo not given) | 102% | 96% | 63.4% | 104% | 93.4% | 90.3% | 87.4% | 93.3% | 81% | 99.8% | 98.7% | 101% | 81.2% | 66.2% | 124% | 97.1% | 87.4% | 66% | 94.1% | 80.4%
CC(=O)Oc1ccccc1C(=O)Nc1ncc([N+](=O)[O-])s1 | 32.3% | 44.9% | 46.4% | 41.7% | 39.2% | 10.1% | 22.8% | 1.31% (active) | 23.4% | 49.3% | -30.1% (active) | 34.7% | 15.4% | 16.2% | 19.4% | 55.8% | 10.7% | -40.2% (active) | 13.9% | -9.45% (active)
O=c1nc(-c2ccccc2)c2cc(-c3ccc(N4CCOCC4)cc3)ccc2[nH]1 | 74% | 84.5% | 106% | 87.4% | 69.9% | 70.9% | 83.6% | 74.3% | 74.5% | 91.8% | 81.6% | 89.8% | 79.4% | 66% | 68.1% | 71.6% | 74.8% | 88.6% | 77.4% | 71.2%
CC(=O)C1CCC2C3CC(C)=C4CC(O)CCC4(C)C3CCC12C (stereo not given) | 100% | 96.4% | 100% | 97.5% | 97.5% | 88.2% | 99.4% | 91.6% | 92.1% | 105% | 94.8% | 79.5% | 99.2% | 87.7% | 110% | 94.8% | 97.4% | 113% | 92.4% | 80%
COc1ccc(Nc2nc(N)nc3c(=O)[nH]ccc23)cc1 | 109% | 103% | 107% | 101% | 115% | 81.5% | 111% | 111% | 102% | 124% | 111% | 105% | 113% | 64.6% | 173% | 115% | 93.3% | 120% | 83.9% | 97.8%
CNC(=O)c1c(NC(=O)c2cccc(C(F)(F)F)c2)sc2c1CCC(=O)C2 | -37% (active) | 4.59% (active) | -7.71% (active) | 13.8% | 2.7% (active) | -46.4% (active) | -68.3% (active) | -41.1% (active) | -49.6% (active) | 7.1% (active) | -16.5% (active) | 4.31% (active) | 3.13% (active) | -94.3% (active) | 32.1% | -66.9% (active) | -22.5% (active) | -5.84% (active) | -0.844% (active) | -7.92% (active)
COc1ccccc1CNCCCN1C(=O)c2ccc3c4c(ccc(c24)C1=O)C(=O)N(CCCOCCCCOCCCN)C3=O | -52.7% (active) | -55% (active) | -5.57% (active) | -11.1% (active) | -48.6% (active) | 3.91% (active) | -98.7% (active) | -79.8% (active) | -34.3% (active) | -4.3% (active) | -42.7% (active) | -83.3% (active) | -87.5% (active) | -21.1% (active) | 28.6% | -62.2% (active) | -4.24% (active) | -16.1% (active) | 2.11% (active) | -9.44% (active)
CC(C)c1ccc2c(c1)CCC1C2CCCC1(C)NCc1ccccc1 (stereo not given) | 6.42% (active) | 16.2% | 85.3% | 104% | 48% | 85.4% | 27.5% | -27.4% (active) | 52.1% | -32% (active) | 26.8% | 80.3% | 66.9% | 45.4% | 95% | 90.6% | 63.1% | 91.5% | 48.3% | 39.9%
O=C(Nc1ccc(-n2ccc3c(NC(=O)c4ccccc4)nccc32)cc1)c1ccc(N2CCOCC2)c(C(F)(F)F)c1 | 20% | 2.44% (active) | 23.5% | 44.6% | 14.4% | 35.7% | 23.7% | 49.4% | 13.4% | 25.3% | 21% | 65.6% | 41.8% | 0.765% (active) | 27.6% | 32.5% | 25.6% | 68.9% | 26.9% | 30.5%
CC(C)(C)c1ccc(OC(=O)Nc2ccccc2)cc1 | 104% | 101% | 106% | 109% | 101% | 96.3% | 104% | 110% | 102% | 122% | 103% | 111% | 100% | 87% | 98.7% | 102% | 104% | 97.7% | 87.1% | 56.6%
COc1ccc(-c2nc3c(c(-c4ccc(Cl)cc4)nn3-c3ccccc3)c(-c3ccc(O)cc3)c2C#N)cc1 | 29.7% | 23% | 35.1% | 62.1% | 33.7% | 23.9% | 42.9% | 56.9% | 12.4% | 59.2% | 62.4% | 49.6% | -26.7% (active) | 36.8% | 93.7% | 50.7% | 40.1% | 61.4% | 12.6% | 14.4%
